From PubChem BioAssay
Hits are enriched below; roughly 3.1% of the tested compounds scored in any of these assays.
GDH-TPI counter-1: GDH-TPI coupled enzyme inhibition counter-screen; GDH-TPI coupled enzyme counterscreen, NADH absorbance; inhibition, % at 4.8 µM; 360,000 compounds, 1.2% hits; AID 588335; in the data active means inhibition above about 30%;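 further: 0% = DMSO wells and 100% = wells lacking the enzyme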
FBA Mtb inh: Mtb fructose-bisphosphate aldolase inhibition | P9WQA3 | purified M. tuberculosis FBA, fluorescence read-out | 360,000 compounds, 2.3% hits | inhibition, % at 1 µM | AID 588726;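 further: 0% = vehicle and 100% = reference inhibitor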
Target sequence (P9WQA3 whole entry, looked up): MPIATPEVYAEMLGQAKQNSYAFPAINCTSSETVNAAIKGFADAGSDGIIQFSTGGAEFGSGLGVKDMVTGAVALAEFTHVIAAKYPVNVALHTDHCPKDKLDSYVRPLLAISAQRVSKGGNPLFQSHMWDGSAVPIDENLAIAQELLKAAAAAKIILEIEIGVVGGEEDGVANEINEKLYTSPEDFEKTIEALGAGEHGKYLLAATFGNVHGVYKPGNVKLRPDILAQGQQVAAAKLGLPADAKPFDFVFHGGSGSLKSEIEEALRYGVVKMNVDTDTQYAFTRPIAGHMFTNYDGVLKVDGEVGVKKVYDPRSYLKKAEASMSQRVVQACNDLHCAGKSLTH
Mtb BioA inh: inhibitors of Mycobacterium tuberculosis BioA enzyme; purified M. tuberculosis BioA enzyme, plate reader; inhibition, % at 9.99 µM; 360,000 compounds, 0.096% hits; AID 602481; in the data active means inhibition above about 40%
FadD28 binding: inhibitors of Mycobacterium tuberculosis FadD28 bisubstrate binding; FadD28 bisubstrate probe binding, fluorescence polarization; inhibition, % at 12.5 µM; 360,000 compounds, 0.22% hits; AID 588549; in the data active means inhibition above about 8.5%, passing the limit was not always enough
SARS 3CLpro inh: SARS-CoV 3CLpro protease inhibition | 290,000 compounds, 0.14% hits | recombinant SARS-CoV 3CLpro, quenched FRET peptide cleavage | inhibition, % at 6 µM; in the data active means inhibition above about 12%
Mtb FBA confirm: confirmation of M. tuberculosis fructose-bisphosphate aldolase inhibitors; shares compounds with FBA Mtb inh; purified M. tuberculosis FBA, fluorescence read-out; inhibition, % at 1 µM; 5,600 compounds, 78% hits; AID 651616;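 further: 0% = vehicle wells and 100% = reference inhibitor wells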
GDH-TPI counter-2: inhibits GDH-TPI coupling enzymes, flagging Mtb FBA hits. 5,600 compounds, 81% hits. shares compounds with FBA Mtb inh. inhibition, % at 1 µM. GDH-TPI coupled enzyme counterscreen, fluorescence; in the data active means inhibition above about 10%
GDH-TPI DR: GDH-TPI dose response counter-screen for Mtb FBA; shares compounds with FBA Mtb inh; GDH-TPI coupled enzyme assay, fluorescence, artifact counterscreen; IC50, µM; 170 compounds, 79% hits; call rule not given here
* hit, by the source's call; · = no result shown; + = active, no number. Unless noted, no stated cut-off is given here; in the data, active means inhibition above about 27%; inactive means the rest.

SMILES	GDH-TPI counter-1	FBA Mtb inh	Mtb BioA inh	FadD28 binding	SARS 3CLpro inh	Mtb FBA confirm	GDH-TPI counter-2	others
O=C(C[C@H]1C=C[C@H](NC(=O)Nc2ccc3c(c2)OCO3)[C@H](CO)O1)NCc1ccccc1	·	·	1	·	·	·	·
O=C(C[C@H]1C=C[C@@H](NS(=O)(=O)c2cccc(F)c2)[C@@H](CO)O1)N1CCCCC1	·	·	-5	·	·	·	·
Cc1ccc(/C=N/NC(=O)c2nnn(-c3nonc3N)c2CSc2ccccc2)cc1	12	-1	·	0	1	·	·
Cc1cc(C(=O)Nc2cccc3c2O[C@@H](CN(C)Cc2ccncc2)[C@H](C)CN([C@H](C)CO)C3=O)n(C)n1	·	·	-4	·	·	·	·
O=C(c1cccnc1)N1CCCCN2[C@H](CO)[C@@H](c3ccc(C#Cc4ccccc4)cc3)[C@H]2C1	·	·	8	·	·	·	·
Cc1ccc(-n2nc(C)c3c(C)c(CCC(=O)O)c(C)nc32)cc1C	2	40*	3	-3	-5	1	0
O=c1[nH]c(CN2CCCCC2)nc2c1C1(CCCCC1)Cc1ccccc1-2	5	2	4	-1	-4	·	·
Cn1c2ccccc2c(=O)c2ccc(C#CC3(N)CCCCC3)cc21	3	92*	1	-9	-6	35*	19*
C[C@H](CO)N1C[C@H](C)[C@@H](CN(C)C(=O)Nc2cccc3ccccc23)Oc2c(NS(=O)(=O)c3ccc(F)cc3)cccc2C1=O	·	·	0	·	·	·	·
Cc1cc(C)c2oc(-c3cccc(N)c3)nc2c1	10	52*	-3	-1	0	19	7	GDH-TPI DR=0.88*
Nc1ccc2c(c1)nnn2-c1ccccc1	-7	31*	2	-2	-3	190*	152*
CC1=CC(=O)C(C(C)C)=C/C1=N\OC(=O)c1cccc2nc(C)oc12	9	32*	-2	-3	-1	69*	59*
O=C(O)CCNC(=O)COc1ccc2c3c(c(=O)oc2c1)CCCC3	2	66*	·	-2	-5	40*	35*
CCCCc1[nH]c(=O)c(C#N)c2c1CCCC2	12	11	·	-2	-2	·	·
CCCc1cc(=O)oc2cc(OCC(=O)NCC3CCC(C(=O)O)CC3)ccc12 (configuration not stated)	16	26	0	-3	-3	·	·
O=C(Nc1ccc2c(c1)OCCO2)c1cccs1	13	38*	2	-2	3	12	10	GDH-TPI DR=>10
O=C(C[C@H]1C=C[C@H](NS(=O)(=O)c2ccc(F)cc2)[C@H](CO)O1)NCCN1CCCCC1	·	·	-2	·	·	·	·
CCCN(C)C[C@@H]1OCc2cnnn2CCCC(=O)N([C@@H](C)CO)C[C@H]1C	·	·	-1	·	·	·	·
Cc1ccccc1CC(=O)Nc1ccc2c(c1)c(=O)n(C)n2-c1ccccc1F	13	104*	1	-2	·	82*	72*
Cc1cccn2c(=O)c3cc(C(=O)NC4CCCC4)n(C)c3nc12	5	21	0	0	-7	·	·
CC(Oc1ccc2c(c1)c1ccnc3c4ccccc4c(=O)n2c13)C(=O)NCCN1CCOCC1 (configuration not stated)	15	44*	1	-9	-8	136*	117*
O=C(Nc1ccccc1F)c1coc(=O)c(Br)c1	14	107*	·	-3	0	·	+
Nc1cc(N)cc(-c2nc3ccccc3o2)c1	-5	2	-1	-3	·	·	·
Cc1ccc(S(=O)(=O)Nc2ccc3c(c2)C(=O)N([C@H](C)CO)C[C@H](C)[C@H](CN(C)C)OCCCC[C@H](C)O3)cc1	·	·	-3	·	·	·	·
O=[N+]([O-])c1ccc(-c2ccc(C=Nc3cccc4ccccc34)o2)cc1	33*	71*	-2	-2	5	12	-4	GDH-TPI DR=>10
SMILES	GDH-TPI counter-1	FBA Mtb inh	Mtb BioA inh	FadD28 binding	SARS 3CLpro inh	Mtb FBA confirm	GDH-TPI counter-2	others
Cc1cccn2c(=O)c(C(=O)NC3CCCCC3)c(O)nc12	3	2	3	0	1	·	·
CCSc1nnc(-c2ccc(S(=O)(=O)N3CCOCC3)cc2)n1C	10	30*	·	-2	-4	+	+
Cc1ccc(C2Nc3ccccc3C(=O)N2Cc2ccco2)cc1 (configuration not stated)	14	43*	2	-1	6	86*	56*
CN(C)C(=O)[C@H]1[C@H](CO)[C@H]2Cn3c(ccc(-c4cccc(F)c4)c3=O)[C@H]2N1C(=O)c1cnccn1	·	·	-2	·	·	·	·
NC(=O)C1CCN(C(=O)CCC(=O)c2ccc(F)cc2)CC1	-3	53*	-1	-1	1	136*	128*
Cc1ccc(-c2nc3ccccc3[nH]2)cn1	6	5	0	-5	-3	·	·
O=C(NNC(=O)c1cc(Cl)ccc1O)c1ccc(NS(=O)(=O)c2cccs2)cc1	13	29*	-1	6	·	+	+
CCc1sc(C(=O)Nc2ccc(NC(C)=O)cc2)cc1C	2	27*	·	0	-1	1	0
Cc1c(C)n2c(SCC(=O)NC3CCCCC3)nnc2[nH]c1=O	4	32*	·	-2	·	-3	-4
CCc1ccc2nc3nc(C)cc(C)c3c(N)c2c1	-2	34*	-1	-2	2	103*	77*
CCCCN(CC)CCNC(=O)c1cn(CCOC)c(=O)c2c1c1ccccc1n2C	5	23	-1	-2	1	·	·
Nc1c(S(=O)(=O)c2ccccc2)c2nc3ccccc3nc2n1CCN1CCOCC1	15	47*	·	-2	-5	70*	55*
Cc1noc(C)c1NC(=O)N(C)C[C@H]1Oc2ccc(NC(=O)Cc3ccccc3)cc2CC(=O)N([C@@H](C)CO)C[C@@H]1C	·	·	1	·	·	·	·
Cc1ccc(C)c(NC(=O)CSc2nc3nc(-c4cccs4)cc(C(F)(F)F)c3c(=O)[nH]2)c1	5	44*	0	-6	5	86*	82*
CCCc1c(O)c2ccccc2[nH]c1=O	-9	30*	-3	-1	0	50*	42*
CO[C@H]1CN(C)C(=O)c2ccc(NC(=O)C3CC3)cc2OC[C@@H](C)N(Cc2ccccc2)C[C@@H]1C	·	·	1	·	·	·	·
COc1ccc(-c2cc(C(F)(F)F)n3ncc(C(=O)NCc4ccco4)c3n2)cc1	24	30*	-1	0	2	165*	145*
Cc1cc(NC(=O)c2coc(=O)c(Br)c2)ccc1C(C)C	12	49*	8	-1	-4	+	+
